± gives the standard deviation.
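Further: 1 nM active piRISC with 0.1 nM target library at 33 °C single turnover.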

The first experiment has as its system MILI (PIWIL2) piRISC loaded with L1MC piRNA (26 nt). The experiment can be described thus: pre-steady-state target cleavage rate (min^-1); guide: L1MC piRNA 5'p-UAACUAAAUACUAUGCAAGCUGUAGG; MIWI and MILI are mouse PIWI proteins and EfPiwi is from a freshwater sponge; tags in brackets are library labels; higher = faster piRNA-guided slicing of the target. Conditions: auxiliary factor: 500 nM mouse GTSF1. The gist of the method:
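In this Cleave-'n-Seq assay, uncleaved targets were sequenced and normalised to depth and to weakly complementary targets. They came from a transcribed, DNA-blocked target RNA library […] mixed with 1 nM active affinity-purified piRISC carrying one synthetic guide, with or without 500 nM GTSF1 partner protein, in HEPES–potassium acetate buffer at 33 °C for 0–8 or 0–960 min. After three trials were pooled and k3 was capped at 0.0001 min^-1, the pre-steady-state cleavage rate was obtained from a burst-and-steady-state fit.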
With UCCUGGAUGUCCUUGGAAAGUAUUUAGUUA, the “pre-steady-state target cleavage rate” value was 0.0226 ± 0.0071.
On the same count and under the same terms, next, UCCUGGAUCAGCUUGCAUAGAUUUUAGAAA: 0.00651 ± 0.0043; UCCUGGAUGAGCUUGGAUAGAAUUUAGUUA: 0.0131 ± 0.0067.
As to UCCUGGAUGUCGAACGAUGGUAUUUAGUUA, the “pre-steady-state target cleavage rate” value was less than 0.0001.
Same read-out and setting: next, UCCUGGAUCAGCUUGCAAUGUAUUUACAAA: 0.0196 ± 0.0061.
On the same count and under the same terms, next, UCCUGGAUGUCGAACCAUAGUAUUUGAGUUA: less than 0.0001.
Turning to UCCUGGAUGUCGAACCAUAGAAAUUAGUUA, the “pre-steady-state target cleavage rate” value is less than 0.0001.
Still for that read-out and setting: to UCCUGGAUGAGCUACGAUAGUAUUUAGUUA belongs 0.00662 ± 0.0035.
The same measure, in the same setting: next, UCCUGGAUGUGCUUGGAUAGUAUUUUGUUA: 0.0685 ± 0.02.
The same measure, in the same setting: to UCCUGGAUGUCCUUGCAAAGUAUUUACUUA belongs 0.0234 ± 0.0076.

Staying with this experiment, now noted: auxiliary factor: none (no GTSF1).
Consider UCCUGGAUGUCGAACGUAAGUAUUUAUUUA, for which the “pre-steady-state target cleavage rate” value is less than 0.0001.
On the same count and under the same terms, to “UCCUGGAUGAGCUUGCUAUCAUAAAUCAAA [g15:g21:cont:t1A]” belongs less than 0.0001; to UCCUGCUACAGCUUGCAUAGAUAUUAGAAA, less than 0.0001; to UCCUGGAUGUCGAACGAAAGUAUAUAGUUA, less than 0.0001.
Regarding UCCUGGAUGUCGAACGAUAGUUUUAAGUUA, the “pre-steady-state target cleavage rate” value is less than 0.0001.
On the same count and under the same terms, to UCCUGGAUGUCGAACCAUUCUAUUUAGUUA belongs less than 0.0001.

(Values after the supplement of paper PMC10338343.)
